The record followed here is ChEMBL document CHEMBL1961873, “Compounds: GSK PKIS; Assays: Nanosyn kinase panel” (2012).

In assay [1] the target is Sphingosine kinase 1 (Homo sapiens) (UniProt Q9NYA1). The settings on record: at 1 µM.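 Note: mean SPHK1 inhibition value reported from the GSK PKIS kinase panel screen.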
Assay [2] deals with T1, Sphingosine kinase 2 (Homo sapiens) (UniProt Q9NRA0).
T1 sequence (whole entry): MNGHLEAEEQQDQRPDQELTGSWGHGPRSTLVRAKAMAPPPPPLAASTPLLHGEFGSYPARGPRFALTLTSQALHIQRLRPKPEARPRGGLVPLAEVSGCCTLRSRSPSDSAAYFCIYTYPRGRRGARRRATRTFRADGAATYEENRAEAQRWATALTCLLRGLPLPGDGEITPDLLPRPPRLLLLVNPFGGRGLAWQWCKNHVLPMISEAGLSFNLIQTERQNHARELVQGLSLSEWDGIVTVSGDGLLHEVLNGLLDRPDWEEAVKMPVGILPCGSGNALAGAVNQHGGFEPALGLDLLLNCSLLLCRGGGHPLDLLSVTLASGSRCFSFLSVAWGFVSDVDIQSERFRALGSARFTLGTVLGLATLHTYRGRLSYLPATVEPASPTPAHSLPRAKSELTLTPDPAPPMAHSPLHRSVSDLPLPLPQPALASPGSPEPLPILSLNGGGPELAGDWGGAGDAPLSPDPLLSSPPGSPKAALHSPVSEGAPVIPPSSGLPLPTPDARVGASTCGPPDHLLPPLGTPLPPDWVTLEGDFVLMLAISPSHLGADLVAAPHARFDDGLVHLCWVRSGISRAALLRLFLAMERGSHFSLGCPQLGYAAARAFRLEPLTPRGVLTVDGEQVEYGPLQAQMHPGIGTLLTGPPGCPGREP
The note with it: at 0.1 µM.

Assay [3] has as its target T1, Sphingosine kinase 2 (Homo sapiens). The settings on record: at 1 µM.
In assay [4] the target is Casein kinase II subunit alpha (Homo sapiens) (UniProt P68400). The settings on record: at 0.1 µM.
Sequence of Casein kinase II subunit alpha (Homo sapiens) (P68400 whole entry, looked up): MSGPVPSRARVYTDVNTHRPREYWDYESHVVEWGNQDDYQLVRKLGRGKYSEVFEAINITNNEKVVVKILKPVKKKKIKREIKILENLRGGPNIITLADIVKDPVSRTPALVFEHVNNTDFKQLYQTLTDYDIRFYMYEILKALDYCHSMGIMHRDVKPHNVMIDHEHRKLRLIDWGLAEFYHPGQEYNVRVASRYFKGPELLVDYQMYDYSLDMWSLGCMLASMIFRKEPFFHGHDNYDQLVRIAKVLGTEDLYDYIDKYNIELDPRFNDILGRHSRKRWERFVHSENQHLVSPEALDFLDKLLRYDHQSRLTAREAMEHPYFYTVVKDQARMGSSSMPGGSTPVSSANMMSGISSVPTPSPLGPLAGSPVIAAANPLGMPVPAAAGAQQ
For assay [5] the target is unchanged. The settings on record: at 1 µM.
Assay [6] deals with T2, Inhibitor of nuclear factor kappa-B kinase subunit alpha (Homo sapiens) (UniProt O15111).
T2 sequence (whole entry): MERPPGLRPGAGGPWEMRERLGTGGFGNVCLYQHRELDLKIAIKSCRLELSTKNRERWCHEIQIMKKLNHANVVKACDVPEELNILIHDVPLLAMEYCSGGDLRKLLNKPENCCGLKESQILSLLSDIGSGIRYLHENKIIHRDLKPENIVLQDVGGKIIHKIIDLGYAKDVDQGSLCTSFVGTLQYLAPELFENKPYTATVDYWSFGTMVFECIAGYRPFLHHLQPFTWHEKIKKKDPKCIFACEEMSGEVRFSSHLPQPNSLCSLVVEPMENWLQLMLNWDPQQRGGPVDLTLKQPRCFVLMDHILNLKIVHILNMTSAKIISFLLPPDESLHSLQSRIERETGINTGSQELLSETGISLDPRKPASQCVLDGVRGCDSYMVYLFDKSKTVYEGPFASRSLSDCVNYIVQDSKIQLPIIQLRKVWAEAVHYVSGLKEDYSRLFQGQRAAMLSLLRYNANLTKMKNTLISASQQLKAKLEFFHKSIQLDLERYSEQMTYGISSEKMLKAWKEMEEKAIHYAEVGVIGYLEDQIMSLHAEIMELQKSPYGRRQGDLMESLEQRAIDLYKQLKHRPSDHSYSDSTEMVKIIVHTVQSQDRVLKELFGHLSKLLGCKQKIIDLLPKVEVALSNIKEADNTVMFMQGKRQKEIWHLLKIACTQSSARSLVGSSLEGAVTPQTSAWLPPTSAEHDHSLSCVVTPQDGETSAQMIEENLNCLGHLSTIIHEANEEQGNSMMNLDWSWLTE
The settings on record: at 0.1 µM.

In assay [7] the target is T2, Inhibitor of nuclear factor kappa-B kinase subunit alpha (Homo sapiens). The settings on record: at 1 µM.
For assay [8], the target named is T3, Inhibitor of nuclear factor kappa-B kinase subunit beta (Homo sapiens) (UniProt O14920).
T3 sequence (whole entry): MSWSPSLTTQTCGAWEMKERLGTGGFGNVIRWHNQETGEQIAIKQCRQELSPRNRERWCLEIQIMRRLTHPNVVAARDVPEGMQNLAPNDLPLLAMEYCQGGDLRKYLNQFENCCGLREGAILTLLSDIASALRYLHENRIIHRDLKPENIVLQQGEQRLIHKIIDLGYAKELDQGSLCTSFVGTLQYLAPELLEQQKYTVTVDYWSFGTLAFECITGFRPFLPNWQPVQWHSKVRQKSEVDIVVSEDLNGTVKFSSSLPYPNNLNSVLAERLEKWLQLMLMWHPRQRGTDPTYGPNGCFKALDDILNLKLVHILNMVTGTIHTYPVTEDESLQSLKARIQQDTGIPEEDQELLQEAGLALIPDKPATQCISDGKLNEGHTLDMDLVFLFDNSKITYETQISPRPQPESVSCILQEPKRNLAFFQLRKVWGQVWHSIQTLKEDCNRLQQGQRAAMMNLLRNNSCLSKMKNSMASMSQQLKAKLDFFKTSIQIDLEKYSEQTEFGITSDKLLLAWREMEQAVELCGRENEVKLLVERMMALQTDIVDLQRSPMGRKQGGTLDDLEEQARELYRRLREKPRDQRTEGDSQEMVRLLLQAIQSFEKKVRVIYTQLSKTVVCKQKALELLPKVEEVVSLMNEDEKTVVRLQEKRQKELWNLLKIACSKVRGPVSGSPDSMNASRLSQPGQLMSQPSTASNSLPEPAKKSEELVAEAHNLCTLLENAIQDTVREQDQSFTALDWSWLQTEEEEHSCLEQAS
The settings on record: at 0.1 µM.

Assay [9] addresses T3, Inhibitor of nuclear factor kappa-B kinase subunit beta (Homo sapiens). The note with it: at 1 µM.
For assay [10], the target named is T4, Inhibitor of nuclear factor kappa-B kinase subunit epsilon (Homo sapiens) (UniProt Q14164).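 Note: mean inhibition of IKKε reported, from the GSK PKIS dataset.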
T4 sequence (whole entry): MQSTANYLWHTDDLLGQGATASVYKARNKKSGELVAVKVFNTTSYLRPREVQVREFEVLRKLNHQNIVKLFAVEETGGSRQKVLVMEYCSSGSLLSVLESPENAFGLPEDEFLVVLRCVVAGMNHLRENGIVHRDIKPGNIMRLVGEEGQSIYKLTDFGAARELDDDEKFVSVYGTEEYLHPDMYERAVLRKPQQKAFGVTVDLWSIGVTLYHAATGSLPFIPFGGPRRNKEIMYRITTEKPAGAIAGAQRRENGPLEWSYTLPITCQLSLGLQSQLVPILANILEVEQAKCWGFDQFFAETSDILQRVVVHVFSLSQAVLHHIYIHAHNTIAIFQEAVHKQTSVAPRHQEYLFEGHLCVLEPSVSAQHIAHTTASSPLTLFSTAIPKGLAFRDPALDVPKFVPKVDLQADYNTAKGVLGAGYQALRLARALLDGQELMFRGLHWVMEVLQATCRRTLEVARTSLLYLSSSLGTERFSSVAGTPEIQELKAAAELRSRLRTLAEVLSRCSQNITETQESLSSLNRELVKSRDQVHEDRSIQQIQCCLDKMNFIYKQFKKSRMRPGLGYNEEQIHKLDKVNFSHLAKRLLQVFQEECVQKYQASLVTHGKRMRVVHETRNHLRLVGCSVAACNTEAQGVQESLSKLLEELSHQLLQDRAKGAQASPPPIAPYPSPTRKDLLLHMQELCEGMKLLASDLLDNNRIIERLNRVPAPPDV
The note with it: at 0.1 µM.

Molecules are shown by their SMILES.

Sequence of Sphingosine kinase 1 (Homo sapiens) (Q9NYA1 whole entry): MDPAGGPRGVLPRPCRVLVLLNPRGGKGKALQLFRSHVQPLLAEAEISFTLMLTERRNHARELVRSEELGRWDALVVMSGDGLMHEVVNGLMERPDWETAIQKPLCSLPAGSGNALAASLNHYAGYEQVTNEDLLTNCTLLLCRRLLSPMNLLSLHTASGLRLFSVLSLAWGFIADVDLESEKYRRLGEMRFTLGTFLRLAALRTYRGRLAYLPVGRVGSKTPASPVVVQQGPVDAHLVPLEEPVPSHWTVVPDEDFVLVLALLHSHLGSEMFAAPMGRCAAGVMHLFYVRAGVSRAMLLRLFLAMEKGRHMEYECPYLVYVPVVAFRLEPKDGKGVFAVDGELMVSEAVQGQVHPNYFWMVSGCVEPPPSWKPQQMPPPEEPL

As to `COc1ccc(-c2nn3ncccc3c2-c2ccnc(Nc3ccc(Cl)c(C(F)(F)F)c3)n2)cc1`, the inhibition in assay [1] was -2.15%; in [2], -0.61%; in [3], 0.61%; in assay [4], 2.8%; in assay [5] it was 8.2%; in assay [6] it was 5.34%. The inhibition in assay [7] turned out to be 3.48%; in assay [8] it was 5.25%; in assay [9] it was 8.22%; in assay [10], 4.71%.
For `Nc1ncnc2occ(-c3ccc(NC(=O)Nc4cccc(C(F)(F)F)c4)cc3)c12`, the inhibition was -6.26% in assay [1]; 0.27% in assay [2]; 1.95% in assay [3]; 7.18% in assay [4]; 4.76% in [5]; 6.44% in assay [6]. The inhibition in assay [7] came out at 11.1%; in assay [8] it was 6.2%; in [9], 7.53%; in assay [10], 8.03%.
Consider `COc1ccc2cc(-c3c(-c4ccncc4)nc(-c4ccc([S+](C)[O-])cc4)n3C)ccc2c1` (centres undefined), for which the inhibition in assay [1] was -3.23%; in assay [2] it was -1.61%; in assay [3], -1.21%; in [4] it was 0.27%; in [5] it was -4.21%; in [6], 3.64%. Moreover, the inhibition in assay [7] was determined as 0.12%; in assay [8], 3.95%; in assay [9], 3.93%; in assay [10], 4.41%.
`CS(=O)(=O)Nc1ccc(N/C=C2\C(=O)Nc3ccccc32)cc1`: the inhibition in assay [1] was 0.22%; in [2], -1.15%; in [3], 0.65%; in [4] it was 2.93%; in assay [5], 0.34%; in [6], -1.19%. In addition, the inhibition in [7] was 13.7%; in assay [8], -4.89%; in assay [9] it was -1.38%; in [10] it was -4.27%.
Regarding `COc1ccc(-c2ccncc2)cc1C(N)=O`, the inhibition in assay [1] is -0.74%; in assay [2], 0.88%; in [3] it was -0.67%; in assay [5] it was 4.44%; in [6], 2.55%; in assay [7], 9.39%. Moreover, the inhibition in [8] was 4.74%; in assay [9] it was 7.06%; in [10], 5.87%.
Take `O=C1NC(=O)C(c2ccc(Cl)cc2)=C1Nc1ccc(Cl)c(C(=O)O)c1`: the inhibition was -0.08% in [1]; 2.29% in assay [2]; 0.32% in assay [3]; -0.4% in assay [4]; -2.48% in [5]; 11.5% in assay [6]. Moreover, the inhibition is 4.5% in assay [7], 0.8% in assay [8], -1.44% in assay [9] and -4.08% in assay [10].
Regarding `Cc1cc(O)cc(C)c1/C=C/c1cncc(-c2nn[nH]n2)c1`, the inhibition in assay [1] was -1.54%; in assay [2], 1.53%; in assay [3] it was -0.11%; in assay [4], 2.01%; in [5] it was 6.14%; in assay [6], 4.82%. Further, the inhibition in assay [7] was determined as 4%; in assay [8], 5.96%; in assay [9], 4.65%; in assay [10], 5.04%.
Take `CCCN1CCC=C(c2ccc(Nc3nc(Nc4ccccc4C(N)=O)c4cc[nH]c4n3)c(C)c2)C1`: the inhibition in assay [1] is 1.28%; in assay [2], -1.02%; in assay [3], 0.04%; in assay [4], 33.7%; in [5], 72%; in assay [6], 13.6%. In addition, the inhibition was determined as 16% in assay [7], 5.1% in assay [8], 8.74% in assay [9] and 9.65% in assay [10].
Take `CN1CCC(C(=O)Nc2n[nH]c3nnc(-c4ccccc4)cc23)CC1`: the inhibition in assay [1] is -3.46%; in assay [2], -0.94%; in assay [3] it was -2.16%; in assay [4] it was 6.73%; in assay [5], 12.2%; in assay [6], 6.86%. Further, the inhibition in [7] stood at 1.13%; in [8], 11.4%; in assay [9] it was 12.4%; in [10], 7.37%.

The term inhibition denotes the drop in the measured response relative to a control, in per cent.
